“And” between values parts separate entries of the source, which are not always exact repeats. Equal values may be shown once. Where a name gives a salt, the structure may show the parent alone.

Experiment in all cases: cell viability relative to vehicle control; higher = less cytotoxic
Conditions in all cases: 10 µM

One test has as its system K562. A digest of the protocol:
(§1)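 CRISPR-edited mutant clones and isogenic wild-type clones from four leukaemia lines were screened against Selleck bioactive, kinase and epigenetic probe libraries, with identity-inconsistent compounds excluded. Each compound was acoustically dispensed at a single 10 µM dose into 384-well plates holding 2000 cells in 50 µL medium per well. After 48 h the supernatant was removed and CellTiter-Glo luminescence was read. Viability was expressed as percent of the on-plate vehicle control and analysed in Genedata Screener.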

Another test relates to MARIMO. A digest of the protocol:
as §1

For the next test, the system named is MOLM14. A digest of the protocol: as §1
For the next test, the system named is OCI-AML2. A digest of the protocol:
as §1

Regarding `COc1ccc(C2CC(=O)c3c(O)cc(OC4OC(COC5OC(C)C(O)C(O)C5O)C(O)C(O)C4O)cc3O2)cc1OC` (stereo not given) [Methyl-Hesperidin], the cell viability (as a rule, a read-out of living cells in per cent, often relative to untreated cells) was 96.9% and 106% with K562 (SRSF2 genotype: SRSF2 P95H/wt); 97.8% with K562 (SRSF2 genotype: SRSF2 wt/wt); 107% with MARIMO (SRSF2 genotype: SRSF2 P95H/wt); 114% in the test on MARIMO (SRSF2 genotype: SRSF2 wt/wt); 108% with MOLM14 (SRSF2 genotype: SRSF2 P95H/wt); 107% with MOLM14 (SRSF2 genotype: SRSF2 wt/wt). In addition, the cell viability with OCI-AML2 (SRSF2 genotype: P95H/wt) came out at 107%; with OCI-AML2 (SRSF2 genotype: wt/wt) it was 104%.
With `COc1ccc(CC2c3cc(OC)c(OC)cc3CC[N+]2(C)CCC(=O)OCCCCCOC(=O)CC[N+]2(C)CCc3cc(OC)c(OC)cc3C2Cc2ccc(OC)c(OC)c2)cc1OC` (stereo not given) [Atracurium besylate], the cell viability with K562 (SRSF2 genotype: SRSF2 P95H/wt) was 90% and 97.2%; with K562 (SRSF2 genotype: SRSF2 wt/wt), 87.9%; in the test with MARIMO (SRSF2 genotype: SRSF2 P95H/wt), 87.3%; in the test on MARIMO (SRSF2 genotype: SRSF2 wt/wt), 84.9%; with MOLM14 (SRSF2 genotype: SRSF2 P95H/wt), 75%; in the test with MOLM14 (SRSF2 genotype: SRSF2 wt/wt) it was 97.1%. Also, the cell viability with OCI-AML2 (SRSF2 genotype: P95H/wt) was found to be 115%; in the test with OCI-AML2 (SRSF2 genotype: wt/wt), 108%.
As to `O=C(OC[C@H]1O[C@@H](OC(=O)c2cc(O)c(O)c(OC(=O)c3cc(O)c(O)c(O)c3)c2)[C@H](OC(=O)c2cc(O)c(O)c(OC(=O)c3cc(O)c(O)c(O)c3)c2)[C@@H](OC(=O)c2cc(O)c(O)c(OC(=O)c3cc(O)c(O)c(O)c3)c2)[C@@H]1OC(=O)c1cc(O)c(O)c(OC(=O)c2cc(O)c(O)c(O)c2)c1)c1cc(O)c(O)c(OC(=O)c2cc(O)c(O)c(O)c2)c1` [Tannic acid], the cell viability with K562 (SRSF2 genotype: SRSF2 P95H/wt) is 96.5% and 87.2%; in the test on K562 (SRSF2 genotype: SRSF2 wt/wt) it was 98.5%; in the test on MARIMO (SRSF2 genotype: SRSF2 P95H/wt), 98.7%; with MARIMO (SRSF2 genotype: SRSF2 wt/wt), 99.3%; in the test on MOLM14 (SRSF2 genotype: SRSF2 P95H/wt), 89.6%; in the test on MOLM14 (SRSF2 genotype: SRSF2 wt/wt), 92.2%. The cell viability came to 106% with OCI-AML2 (SRSF2 genotype: P95H/wt) and 94.8% in the test with OCI-AML2 (SRSF2 genotype: wt/wt).
On to `COc1ccc(-c2cnc3c(-c4cccc5ncccc45)cnn3c2)cc1`, for which the cell viability in the test with K562 (SRSF2 genotype: SRSF2 P95H/wt) was 98.9% and 100%; in the test on K562 (SRSF2 genotype: SRSF2 wt/wt) it was 92.7%; with MARIMO (SRSF2 genotype: SRSF2 P95H/wt) it was 104%; in the test on MARIMO (SRSF2 genotype: SRSF2 wt/wt), 112%; in the test with MOLM14 (SRSF2 genotype: SRSF2 P95H/wt), 93%; in the test with MOLM14 (SRSF2 genotype: SRSF2 wt/wt), 108%. In addition, the cell viability in the test on OCI-AML2 (SRSF2 genotype: P95H/wt) came to 90.4%; in the test with OCI-AML2 (SRSF2 genotype: wt/wt), 91.5%.
In the case of `CC(C)(Cc1ccc2ccccc2c1)NC[C@@H](O)COc1cccc(Cl)c1C#N`, the cell viability in the test on K562 (SRSF2 genotype: SRSF2 P95H/wt) is 10.7% and 3.37%; in the test on K562 (SRSF2 genotype: SRSF2 wt/wt), 1.65%; with MARIMO (SRSF2 genotype: SRSF2 P95H/wt), 26.8%; in the test on MARIMO (SRSF2 genotype: SRSF2 wt/wt), 25.5%; with MOLM14 (SRSF2 genotype: SRSF2 P95H/wt) it was 8.56%; with MOLM14 (SRSF2 genotype: SRSF2 wt/wt), 2.3%. The cell viability with OCI-AML2 (SRSF2 genotype: P95H/wt) is 0.55%; in the test on OCI-AML2 (SRSF2 genotype: wt/wt), 1.15%.
On to `O=C(Nc1ccc(S(=O)(=O)Nc2ccccc2Cl)c(Cl)c1)c1ccccn1`, for which the cell viability in the test on K562 (SRSF2 genotype: SRSF2 P95H/wt) was 98.1% and 99%; in the test on K562 (SRSF2 genotype: SRSF2 wt/wt) it was 99.7%; in the test with MARIMO (SRSF2 genotype: SRSF2 P95H/wt), 95.6%; with MARIMO (SRSF2 genotype: SRSF2 wt/wt) it was 101%; in the test on MOLM14 (SRSF2 genotype: SRSF2 P95H/wt), 97.6%; with MOLM14 (SRSF2 genotype: SRSF2 wt/wt), 98.3%. Moreover, the cell viability with OCI-AML2 (SRSF2 genotype: P95H/wt) came to 103%; in the test on OCI-AML2 (SRSF2 genotype: wt/wt), 104%.
For the molecule `O=C([O-])c1ccccc1.[Na+]` [Sodium benzoate], the cell viability with K562 (SRSF2 genotype: SRSF2 P95H/wt) is 86.9% and 85.9%; with K562 (SRSF2 genotype: SRSF2 wt/wt), 86.1%; with MARIMO (SRSF2 genotype: SRSF2 P95H/wt), 83.9%; in the test with MARIMO (SRSF2 genotype: SRSF2 wt/wt) it was 90.9%; in the test on MOLM14 (SRSF2 genotype: SRSF2 P95H/wt) it was 93%; in the test on MOLM14 (SRSF2 genotype: SRSF2 wt/wt), 89.5%. The cell viability in the test on OCI-AML2 (SRSF2 genotype: P95H/wt) stood at 86%; with OCI-AML2 (SRSF2 genotype: wt/wt), 97.5%.
Take `C=CC(=O)Nc1cc(Nc2nccc(-n3cc(CN(C)C)c(-c4ccccc4)n3)n2)c(OC)cc1N1CCOCC1`: the cell viability in the test on K562 (SRSF2 genotype: SRSF2 P95H/wt) was 85.6% and 94.6%; in the test on K562 (SRSF2 genotype: SRSF2 wt/wt) it was 84.8%; with MARIMO (SRSF2 genotype: SRSF2 P95H/wt) it was 76.5%; with MARIMO (SRSF2 genotype: SRSF2 wt/wt) it was 80.2%; in the test with MOLM14 (SRSF2 genotype: SRSF2 P95H/wt), 74.2%; in the test on MOLM14 (SRSF2 genotype: SRSF2 wt/wt), 75.5%. Further, the cell viability came out at 63.9% in the test on OCI-AML2 (SRSF2 genotype: P95H/wt) and 63.3% in the test with OCI-AML2 (SRSF2 genotype: wt/wt).
For the molecule `Cn1cc(C2=C(c3cn(CCCSC(=N)N)c4ccccc34)C(=O)NC2=O)c2ccccc21` [Ro 31-8220 Mesylate], the cell viability with K562 (SRSF2 genotype: SRSF2 P95H/wt) is 4.21% and 2.6%; in the test on K562 (SRSF2 genotype: SRSF2 wt/wt), 3.72%; in the test with MARIMO (SRSF2 genotype: SRSF2 P95H/wt), 2.81%; in the test on MARIMO (SRSF2 genotype: SRSF2 wt/wt) it was 0.92%; in the test on MOLM14 (SRSF2 genotype: SRSF2 P95H/wt), 0.22%; in the test on MOLM14 (SRSF2 genotype: SRSF2 wt/wt), -0.01%. Moreover, the cell viability in the test on OCI-AML2 (SRSF2 genotype: P95H/wt) was found to be 0.07%; with OCI-AML2 (SRSF2 genotype: wt/wt), 2.11%.
`CNCCN(C)Cc1c[nH]nc1-c1ccc(O[C@H]2C[C@H](OCCC3CCOCC3)C2)cc1`: the cell viability in the test on K562 (SRSF2 genotype: SRSF2 P95H/wt) is 90% and 92.8%; with K562 (SRSF2 genotype: SRSF2 wt/wt), 89.7%; with MARIMO (SRSF2 genotype: SRSF2 P95H/wt), 89%; in the test with MARIMO (SRSF2 genotype: SRSF2 wt/wt) it was 92.4%; in the test with MOLM14 (SRSF2 genotype: SRSF2 P95H/wt) it was 79.4%; in the test with MOLM14 (SRSF2 genotype: SRSF2 wt/wt), 96.4%. For the same molecule, the cell viability stood at 67.1% in the test on OCI-AML2 (SRSF2 genotype: P95H/wt) and 75.1% in the test with OCI-AML2 (SRSF2 genotype: wt/wt).

For the origin of these results see the supplement of paper PMC10981050.
